A short description of assay [1]: qHTS assay to identify aromatase inhibitors - cell viability counter screen (AID 743084).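 Further: cells stimulated with testosterone during compound exposure; nearly all actives have a fitted effect of over 55% in size.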 In general terms: Quantitative high-throughput screening tests each substance at several concentrations.
Assay [2] addresses Aryl hydrocarbon receptor (Homo sapiens) (UniProt P35869). Description: qHTS assay to identify small molecule that activate the aryl hydrocarbon receptor (AhR) signaling pathway (AID 743085). Further: nearly all actives have a fitted effect of over 15% in size. Further: potency means the concentration at half of the fitted maximal effect.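 On activation: HG2L7.5c1 human HepG2 liver cells with stably integrated DRE-driven firefly reporter; series mostly up to about 70 µM.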 The method in brief: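 A multiplexed format paired cell viability (CellTiter-Fluor fluorescence) with AhR-dependent luciferase output (ONE-Glo luminescence) in the same wells of HepG2 DRE-luc cells after 24 h compound exposure at 37C.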

Assay [3] is described as follows: qHTS assay to identify small molecule that activate the aryl hydrocarbon receptor (AhR) signaling pathway - cell viability counter screen (AID 743086).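 Further: HepG2 liver cells carrying the AhR DRE luciferase reporter; series mostly up to about 70 µM; nearly all actives have a fitted effect of over 45% in size.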 The method in brief:
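HepG2-AhR-luc (HG2L7.5c1) cells, 4000/well, were preincubated 5 h at 37C, exposed to compound in qHTS format for 24 hr at 37C, then given CellTiter-Fluor for 30 min; viability was read as fluorescence in the reporter wells.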

For assay [4], the target named is Peroxisome proliferator-activated receptor gamma (Homo sapiens) (UniProt P37231). Nature of the assay: qHTS assay to identify small molecule agonists of the peroxisome proliferator-activated receptor gamma (PPARg) signaling pathway (AID 743094; active means well fitted activation curve with a large enough effect in the signal ratio in the repeat runs, not every such curve was filed as active; the % refers to the signal ratio). The gist of the method: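 Fluorescence-based beta-lactamase readout in HEK293H PPARg UAS-bla cells after 17 h compound exposure (37C) and 1 h B/G FRET substrate incubation at room temperature.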

A short description of assay [5]: qHTS assay to identify small molecule antagonists of the peroxisome proliferator-activated receptor gamma (PPARg) signaling pathway - cell viability counter screen (AID 743194). Further: nearly all actives have a fitted effect of over 55% in size. The method in brief:
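PPARg-UAS-bla HEK293H cells were plated, rested 5 h at 37 C, then treated with compounds plus rosiglitazone (50 nM final) for 17 h at 37 C; viability was then read by CellTiter-Glo luminescence after 30 min at room temperature.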

Assay [6] can be described thus: qHTS assay for small molecule agonists of the antioxidant response element (ARE) signaling pathway - cell viability counter screen (AID 743203; calls by dose curve; further: nearly all actives have a fitted effect of over 55% in size). The gist of the method:
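Parallel cytotoxicity read-out for the ARE-bla screen: HepG2 reporter cells, 16 hrs with compounds, then CellTiter-Glo luminescence.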

Assay [7] in a line: qHTS assay for small molecule activators of the heat shock response signaling pathway - cell viability counter screen (AID 743209). Further: nearly all actives have a fitted effect of over 50% in size. The method in brief: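 To flag cytotoxic compounds, HSE-bla HeLa cells plated at 1500 cells/well were dosed for 5 h at 37 C, followed by the reporter FRET read and then CellTiter-Glo, with luminescence recorded 30 min after reagent addition.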
Assay [8] can be described thus: qHTS assay for small molecule activators of the heat shock response signaling pathway (AID 743210; active means well fitted activation curve with a large enough effect in the signal ratio in the repeat runs, with a control signal flat, not every such curve was filed as active; the % refers to the signal ratio;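 further: HeLa cells with beta-lactamase reporter driven by heat shock elements; series mostly up to about 63 µM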). The method in brief:
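Activation of heat shock element-controlled beta-lactamase expression is measured in HeLa cells by LiveBLAzer FRET fluorescence, with compound exposure lasting 5 h at 37 C and substrate loading 2.5 h at room temperature.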

The target of assay [9] is Peroxisome proliferator-activated receptor gamma (Homo sapiens) (UniProt P37231). Description: qHTS assay to identify small molecule antagonists of the peroxisome proliferator-activated receptor gamma (PPARg) signaling pathway (AID 743191; calls by dose curve; further: series mostly up to about 63 µM; nearly all actives have a fitted effect of over 30% in size). The gist of the method:
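GeneBLAzer PPARg UAS-bla HEK293H cells carrying a UAS-driven beta-lactamase reporter were plated at 3000 cells/well, preincubated 5 h at 37C, then given compound for 17 h at 37C; LiveBLAzer B/G FRET substrate was read after 1 h at room temperature.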

Assay [10] can be described thus: qHTS assay for small molecule agonists of the antioxidant response element (ARE) signaling pathway (AID 743202; active means well fitted activation curve with a large enough effect in the signal ratio in the repeat runs, not every such curve was filed as active; the % refers to the signal ratio). The gist of the method:
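Steps: seed ARE-bla HepG2 cells (2,000/well); incubate 5 h at 37 C; add compounds by pin tool; incubate 16 h at 37 C; add FRET substrate; read fluorescence after 2 h at RT.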

Inconclusive results are not listed. Values without a mark were called inactive. Active and inactive are the calls of the source. Unless noted, the call rests on the fitted dose curve; in most records, active means well fitted curve in the direction sought with a large enough effect in the repeat runs; inconclusive means weak or mixed curves; inactive means no such curve, though single readings can be large; an effect the other way counts as inactive or inconclusive.

Aryl hydrocarbon receptor (Homo sapiens), sequence (P35869 whole entry, looked up): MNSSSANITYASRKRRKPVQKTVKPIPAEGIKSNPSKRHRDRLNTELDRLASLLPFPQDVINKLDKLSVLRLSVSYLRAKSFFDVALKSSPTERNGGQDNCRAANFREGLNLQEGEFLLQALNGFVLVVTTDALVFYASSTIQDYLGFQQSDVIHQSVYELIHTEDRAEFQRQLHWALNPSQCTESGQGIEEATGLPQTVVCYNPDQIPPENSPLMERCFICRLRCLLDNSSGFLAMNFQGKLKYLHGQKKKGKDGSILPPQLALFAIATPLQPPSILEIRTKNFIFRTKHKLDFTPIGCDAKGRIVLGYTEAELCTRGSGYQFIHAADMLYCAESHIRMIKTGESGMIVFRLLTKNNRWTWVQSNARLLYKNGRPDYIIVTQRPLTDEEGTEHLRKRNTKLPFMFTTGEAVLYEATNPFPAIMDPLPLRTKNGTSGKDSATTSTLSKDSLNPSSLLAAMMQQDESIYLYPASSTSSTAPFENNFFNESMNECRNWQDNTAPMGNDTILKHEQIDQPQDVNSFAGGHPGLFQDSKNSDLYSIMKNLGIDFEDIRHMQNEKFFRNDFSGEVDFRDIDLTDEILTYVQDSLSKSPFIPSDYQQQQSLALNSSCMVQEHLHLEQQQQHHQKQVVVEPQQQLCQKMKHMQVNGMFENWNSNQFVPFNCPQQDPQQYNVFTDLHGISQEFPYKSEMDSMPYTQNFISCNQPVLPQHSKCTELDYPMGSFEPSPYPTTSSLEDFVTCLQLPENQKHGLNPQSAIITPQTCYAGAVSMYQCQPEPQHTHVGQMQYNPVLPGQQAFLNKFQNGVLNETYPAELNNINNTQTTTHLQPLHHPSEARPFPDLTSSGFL
Peroxisome proliferator-activated receptor gamma (Homo sapiens), sequence (P37231 whole entry, looked up): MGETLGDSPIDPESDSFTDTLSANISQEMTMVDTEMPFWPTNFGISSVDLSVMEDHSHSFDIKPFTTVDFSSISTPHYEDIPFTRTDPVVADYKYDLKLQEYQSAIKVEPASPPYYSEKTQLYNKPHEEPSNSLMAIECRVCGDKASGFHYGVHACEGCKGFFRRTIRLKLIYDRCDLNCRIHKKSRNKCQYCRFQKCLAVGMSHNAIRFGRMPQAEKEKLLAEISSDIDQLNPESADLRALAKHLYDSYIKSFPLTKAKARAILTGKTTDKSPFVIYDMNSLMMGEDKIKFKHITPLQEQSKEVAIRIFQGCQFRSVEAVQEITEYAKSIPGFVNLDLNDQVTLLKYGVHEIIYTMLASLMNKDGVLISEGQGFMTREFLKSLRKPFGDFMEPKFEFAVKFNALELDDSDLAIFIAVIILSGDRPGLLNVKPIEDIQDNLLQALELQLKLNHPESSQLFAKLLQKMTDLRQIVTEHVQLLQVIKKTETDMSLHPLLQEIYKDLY

`C=C(C)C(=O)OCC(C)(C)COC(=O)C(=C)C`: the Potency entry in assay [1], in [2] and in assay [3] was “inactive” throughout. Moreover, the compound was called inactive in [4], in assay [5], in assay [6], in assay [7] and in assay [8].
With `COc1ccc(S(=O)(=O)N2c3ccc(Cl)cc3[C@@](O)(c3ccccc3Cl)[C@H]2C(=O)N2CCC[C@@H]2C(N)=O)cc1OC`, the Potency entry in [1], in assay [2], in assay [3], in assay [9] and in [10] was “inactive” in each case. Moreover, the call in [5], in assay [6], in [7] and in assay [8] was inactive.
In the case of `COC(=O)CCc1ccc(OCC(O)CNC(C)C)cc1` (stereo not drawn), the Potency result in assay [1], in [2], in [9] and in assay [10] was “inactive” throughout. Moreover, the outcome in assay [4], in [5], in [6], in assay [7] and in [8] was inactive.
On to `NS(=O)(=O)c1ccc(NC(=O)CCC(=O)O)cc1`, for which the Potency entry in [1], in [2] and in assay [10] was “inactive” in each case. Also, the call in assay [4], in [5], in assay [6], in [7] and in [8] was inactive.
As to `CCCCOCCOC(=O)COc1nc(Cl)c(Cl)cc1Cl`, the Potency result in assay [1], in assay [2] and in [3] was “inactive” throughout. Further, the compound was called inactive in assay [4], in assay [5], in assay [6], in [7] and in [8].
For `CCCCCCCCC(=O)Cl`, the Potency result in [1], in [2] and in assay [3] was “inactive” in each case. Moreover, the outcome in assay [4], in assay [5], in assay [6], in [7] and in [8] was inactive.
With `CCC(CC)CO`, the Potency entry in assay [1], in assay [2], in assay [3] and in assay [10] was “inactive” in each case. The result in [4], in assay [6], in assay [7] and in assay [8] was inactive.
As to `CCOC(=O)/C=C/c1ccccc1`, the Potency entry in [1], in [2] and in assay [9] was “inactive” each time. Moreover, the outcome in assay [4], in assay [5], in [6] and in assay [7] was inactive.
For `OCCCCC(O)CO` (stereo not drawn), the Potency result in [1], in [2], in [9] and in [10] was “inactive” in each case. For the same compound, the call in [4], in [5], in assay [6], in assay [7] and in assay [8] was inactive.
Consider `NCCS`, for which the Potency result in [1], in assay [2], in assay [9] and in assay [10] was “inactive” throughout. Besides, the compound was classed as inactive in [4], in assay [5], in [6], in [7] and in assay [8].
For `Cc1ccc2c(c1)OCC(=O)CO2`, the Potency result in assay [1], in assay [2], in assay [9] and in assay [10] was “inactive” throughout. The compound was classed as inactive in assay [4], in [5], in [6], in [7] and in assay [8].
As for `CCCN1C[C@H](CSC)C[C@@H]2c3cccc4[nH]cc(c34)C[C@H]21`, the Potency entry in [1], in assay [2], in [3], in assay [9] and in assay [10] was “inactive” each time. In addition, the compound was called inactive in [5], in assay [6] and in assay [7].
As to `CC(C(=O)O)c1ccc2c(c1)CC(=O)c1ccccc1S2` (stereo not drawn), the Potency result in [1], in assay [2] and in assay [3] was “inactive” in each case. Moreover, the outcome in [5], in assay [6], in [7] and in assay [8] was inactive.
In the case of `N[C@@H](CCC(=O)N[C@@H](CS)C(=O)NCC(=O)O)C(=O)O`, the Potency result in assay [1], in assay [2], in [3] and in assay [10] was “inactive” in each case. For the same compound, the compound was classed as inactive in assay [5], in [6], in [7] and in assay [8].
For `CC1(C)S[C@@H]2[C@H](N=CN3CCCCCC3)C(=O)N2[C@H]1C(=O)O`, the Potency result in assay [1], in assay [2], in [9] and in [10] was “inactive” in each case. Further, the compound was called inactive in [4], in assay [5], in [6], in [7] and in assay [8].
As to `CC(=O)OC(C)OC(=O)C(C)c1ccc(-c2ccccc2)c(F)c1` (stereo not drawn), the Potency entry in assay [1], in [2] and in [3] was “inactive” throughout. Moreover, the compound was classed as inactive in [4], in assay [5], in assay [6], in assay [7] and in assay [8].
In the case of `COc1ccc(-c2cc(=O)c3c(O)cc(O[C@@H]4O[C@H](CO[C@@H]5O[C@@H](C)[C@H](O)[C@@H](O)[C@H]5O)[C@@H](O)[C@H](O)[C@H]4O)cc3o2)cc1O`, the Potency entry in [1] and in assay [3] was “inactive” throughout. Moreover, the Potency in [2] is 29.8 µM (active). Moreover, the result in assay [4], in assay [5], in assay [6], in assay [7] and in [8] was inactive.
For the compound `CCOc1cc([N+](=O)[O-])c(OCC)cc1N1CCOCC1`, the Potency result in [1], in [2] and in assay [10] was “inactive” each time. Also, the compound was called inactive in assay [4], in assay [5], in assay [6], in assay [7] and in assay [8].
With `CCCCCCCCOS(=O)(=O)O`, the Potency result in assay [1], in assay [2], in assay [9] and in assay [10] was “inactive” throughout. In addition, the compound was called inactive in [4], in assay [5], in assay [6], in assay [7] and in [8].
On to `CCCCNc1ccc(C(=O)OCCN(C)C)cc1`, for which the Potency result in assay [1], in assay [2] and in [3] was “inactive” in each case. The call in assay [5], in assay [6], in assay [7] and in assay [8] was inactive.
As to `O=C(NCCc1c[nH]c2ccccc12)c1cccnc1`, the Potency entry in [1], in assay [9] and in assay [10] was “inactive” each time. Besides, the Potency in assay [2] is 13.3 µM (active). For the same compound, the result in assay [4], in assay [5], in [6], in assay [7] and in assay [8] was inactive.

For the origin of these results see PubChem BioAssay (Tox21).
